Experimental findings from PubChem BioAssay (NCATS) are described below.

Assay [1] deals with Phosphoglycerate kinase, glycosomal (Trypanosoma brucei brucei) (UniProt P07378). The assay is described as follows: qHTS Validation Assay to Find Inhibitors of Phosphoglycerate Kinase (AID 504547). The following applies: enzymatic PGK inhibition, coupled luminescence read-out; series mostly up to 57.5 µM. Summed up:
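Compounds are pinned into the substrate/PGK mixture, and GAPDH (100nM final) is added to start the reaction by producing 1,3-BPG. After 60 minutes at room temperature, Kinase-Glo Plus is added and luminescence is measured 10 minutes later.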
For orientation: In qHTS, concentration-response curves come from the screen itself.

Assay [2] addresses phosphoglycerate mutase (Leishmania major) (UniProt Q4Q090). The assay is described as follows: qHTS Validation Assay to Find Inhibitors of Phosphoglycerate Mutase (AID 504548).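 Also: end-point luminescence from Kinase-GloPlus after the PGAM reaction.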 The conditions noted are these: biochemical enzyme activity; Potency: inhibition qHTS; series mostly up to 57.5 µM. Summed up:
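Inhibition of L. major PGAM was assessed by Kinase-GloPlus luminescence following a 45-minute room-temperature reaction with enzyme at 1.25nM final.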

Assay [3] deals with Ubiquitin carboxyl-terminal hydrolase 1 (Homo sapiens) (UniProt O94782). The assay is described as follows: Inhibitors of USP1/UAF1: Pilot qHTS (AID 504865). Also: nearly all actives have a fitted effect of over 35% in size. Also: potency is read from the fitted curve at half-maximal effect. The conditions noted are these: purified USP1/UAF1, Ub-rhodamine cleavage fluorescence; series mostly up to 114 µM. Summed up: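 USP1/UAF1 complex (1nM) preincubated with compound 15 min at room temperature, then Ub-Rho substrate (150nM final) added. Fluorescence read kinetically at 480/540 nm, 6 reads every 60 seconds. Buffer: 50mM HEPES pH 7.8, 0.5mM EDTA, 0.1 mg/ml BSA, 1mM TCEP, 0.01% Tween-20.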
Chain of Ubiquitin carboxyl-terminal hydrolase 1 (Homo sapiens) (O94782 whole entry, looked up): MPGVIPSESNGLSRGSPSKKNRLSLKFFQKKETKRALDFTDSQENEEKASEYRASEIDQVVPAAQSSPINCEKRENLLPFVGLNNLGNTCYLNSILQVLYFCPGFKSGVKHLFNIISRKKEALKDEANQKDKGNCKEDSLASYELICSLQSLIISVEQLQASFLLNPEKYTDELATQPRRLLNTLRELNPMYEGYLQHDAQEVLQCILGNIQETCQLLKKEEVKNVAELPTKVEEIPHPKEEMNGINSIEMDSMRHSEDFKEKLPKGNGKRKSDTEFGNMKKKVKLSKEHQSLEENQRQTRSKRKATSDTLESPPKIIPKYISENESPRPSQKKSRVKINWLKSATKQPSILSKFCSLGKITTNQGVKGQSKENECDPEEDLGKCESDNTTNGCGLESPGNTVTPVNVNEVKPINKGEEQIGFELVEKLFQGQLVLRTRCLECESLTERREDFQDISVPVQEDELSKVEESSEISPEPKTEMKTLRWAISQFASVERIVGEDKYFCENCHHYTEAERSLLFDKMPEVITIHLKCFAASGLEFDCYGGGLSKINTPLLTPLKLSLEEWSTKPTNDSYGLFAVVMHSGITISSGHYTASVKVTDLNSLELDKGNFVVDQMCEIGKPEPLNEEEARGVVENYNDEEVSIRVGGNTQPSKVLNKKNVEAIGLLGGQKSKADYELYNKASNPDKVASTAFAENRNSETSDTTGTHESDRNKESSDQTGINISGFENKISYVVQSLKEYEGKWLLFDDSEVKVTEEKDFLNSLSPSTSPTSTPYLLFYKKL

The nature of assay [4]: qHTS for Inhibitors of ATXN expression: Validation of Cytotoxic Assay (AID 588349). Also: potency is read from the fitted curve at half-maximal effect. The conditions noted are these: cytotoxicity counter-screen for ATXN expression inhibitors, cell viability; series mostly up to 57.1 µM. The procedure, abridged:
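Cytotoxicity counter-screen: HEK293 cells exposed to compound titrations, 72 hr, 37 degrees C. Read-out is intracellular ATP (CellTiter Glo luminescence) as a viability measure.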

Assay [5] is described as follows: qHTS for Inhibitors of ATXN expression: Validation (AID 588378). Also: nearly all actives have a fitted effect of over 75% in size. Also: potency is read from the fitted curve at half-maximal effect. The following applies: cell-based ATXN2 expression reporter assay, luminescence; series mostly up to 57.1 µM. Summed up:
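Luminescence from an ATXN2-FFLuc reporter in HEK293 cells served as read-out after 24 h compound treatment at 37 degrees C; CellTiter-Fluor fluorescence was recorded first to assess viability.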

Records with an inconclusive call do not appear. Activity calls are given as the source filed them. Calls follow the shape of the dose curve; as a rule, active = well fitted curve in the direction sought with a large enough effect; inconclusive = small, poorly fitted or top-dose-only effect, or another doubt; inactive = no such curve, though single readings can be large; an effect the other way counts as inactive or inconclusive.

Chain of phosphoglycerate mutase (Leishmania major) (Q4Q090 1-553): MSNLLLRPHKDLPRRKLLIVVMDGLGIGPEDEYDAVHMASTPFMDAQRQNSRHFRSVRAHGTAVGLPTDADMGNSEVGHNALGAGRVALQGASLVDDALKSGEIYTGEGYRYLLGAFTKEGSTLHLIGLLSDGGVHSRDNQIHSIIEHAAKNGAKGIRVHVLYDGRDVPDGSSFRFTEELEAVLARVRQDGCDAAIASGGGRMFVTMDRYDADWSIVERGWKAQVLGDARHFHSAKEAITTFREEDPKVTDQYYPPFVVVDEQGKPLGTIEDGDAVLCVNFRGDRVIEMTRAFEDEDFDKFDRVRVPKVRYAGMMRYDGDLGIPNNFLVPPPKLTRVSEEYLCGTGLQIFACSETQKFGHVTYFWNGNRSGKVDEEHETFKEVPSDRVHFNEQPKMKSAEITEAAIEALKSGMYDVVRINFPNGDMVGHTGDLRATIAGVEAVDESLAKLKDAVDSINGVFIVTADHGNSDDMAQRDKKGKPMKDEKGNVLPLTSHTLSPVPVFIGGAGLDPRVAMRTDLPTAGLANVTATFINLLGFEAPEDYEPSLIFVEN
Chain of Phosphoglycerate kinase, glycosomal (Trypanosoma brucei brucei) (P07378 whole entry, looked up): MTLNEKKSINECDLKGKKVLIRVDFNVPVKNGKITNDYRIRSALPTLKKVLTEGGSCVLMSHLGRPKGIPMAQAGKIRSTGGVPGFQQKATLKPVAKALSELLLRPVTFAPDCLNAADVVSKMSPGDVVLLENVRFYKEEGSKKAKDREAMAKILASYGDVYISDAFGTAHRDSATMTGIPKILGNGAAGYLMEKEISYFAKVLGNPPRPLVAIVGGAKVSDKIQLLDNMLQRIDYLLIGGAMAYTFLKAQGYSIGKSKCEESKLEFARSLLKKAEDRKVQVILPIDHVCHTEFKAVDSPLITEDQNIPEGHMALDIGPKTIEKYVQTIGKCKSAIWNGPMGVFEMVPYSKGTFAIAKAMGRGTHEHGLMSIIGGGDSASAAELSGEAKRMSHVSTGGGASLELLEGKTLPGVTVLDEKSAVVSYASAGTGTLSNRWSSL

Regarding `O=C1NC(=O)/C(=C/c2ccc(-c3ccc(F)cc3O)o2)S1`, the Potency result in assay [1], in assay [2] and in assay [4] was “inactive” each time. The Potency in assay [3] was 44.7 µM (active).
For `Nc1ncnc2c1ncn2[C@@H]1O[C@H](COP(=O)(O)CP(=O)(O)OP(=O)(O)O)[C@@H](O)[C@H]1O`, the Potency entry in assay [1], in assay [2], in assay [3], in assay [4] and in assay [5] was “inactive” each time.
Regarding `OC[C@H]1O[C@@H](n2cnc3c(Nc4ccccc4)ncnc32)[C@H](O)[C@@H]1O`, the Potency entry in assay [1], in assay [2], in assay [3], in assay [4] and in assay [5] was “inactive” throughout.
Consider `NC[C@@H]1O[C@H](C23CC4CC(CC(C4)C2)C3)Cc2c1ccc(O)c2O`, for which the Potency result in assay [1], in assay [2] and in assay [3] was “inactive” throughout. The Potency is 31.6 µM (active) in assay [4] and 20 µM (active) in assay [5].
Regarding `Cc1cc(NC(=O)Nc2ccc3c(ccn3C)c2)sn1`, the Potency entry in assay [1], in assay [2], in assay [3] and in assay [5] was “inactive” in each case.
In the case of `CC(=O)SCC[N+](C)(C)C`, the Potency result in assay [1], in assay [2], in assay [3] and in assay [5] was “inactive” throughout.
With `CN1CCc2ccccc2Cc2[nH]c3ccccc3c2CC1`, the Potency entry in assay [1], in assay [2], in assay [3], in assay [4] and in assay [5] was “inactive” each time.
`COc1ccc(/C=C/C(=O)Nc2ccccc2C(=O)O)cc1OC`: the Potency entry in assay [1], in assay [2] and in assay [4] was “inactive” throughout.
Consider `CCCN(CC1CC1)c1nc(C)nc(Nc2c(Cl)cc(Cl)cc2Cl)c1Cl`, for which the Potency result in assay [1], in assay [2], in assay [3], in assay [4] and in assay [5] was “inactive” each time.
Consider `Cn1cc(C2=C(c3ccc(Cl)cc3Cl)C(=O)NC2=O)c2ccccc21`, for which the Potency result in assay [1], in assay [2], in assay [4] and in assay [5] was “inactive” in each case. In addition, in assay [3], the Potency is 23.8 µM (active).
As for `COc1cccc(C(=O)NCCN2CCN(c3ccc(Cl)cc3)CC2)c1`, the Potency result in assay [1], in assay [2], in assay [3] and in assay [4] was “inactive” throughout.
